FUS suppressor: suppressors of FUS proteinopathy in yeast; S. cerevisiae FUS-expressing, growth rescue, OD600, 24 h; Potency, µM (top dose mostly 76.6 µM), actives largely listed as activators; 390,000 tested, 0.24% active; AID 1347120;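 note: plate controls were DMSO vehicle for no effect and reference control for full effect; nearly all actives have a fitted effect of over 55% in size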
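Read-out: OD at 600 nm after 24hr at 30C, reporting rescue of FUS-induced yeast toxicity. Cells at OD 0.005 in galactose (2%) minimal medium; compounds tested in a dilution series; CP55940 titration from 92uM final as control.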
TDP43 rescue: TDP-43 toxicity inhibition in yeast; TDP-43 expressing yeast growth rescue, BacTiter-Glo, 24 h; 410,000 tested, 1.8% active; Potency, µM (titrated, usually from 46.1 µM), inactives show at the top dose growth rescue (activation), most hits filed as activators; note: % of control where 0% means no effect; nearly all actives have a fitted effect of over 50% in size
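In this qHTS, compounds that restore growth of yeast expressing TDP-43 appear as activators. Cells (OD600=0.02, galactose medium, raffinose-pregrown) are incubated with compound 24 hr at 30 deg C and growth is quantified by BacTiter-Glo.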
aSyn yeast inh: inhibitors of alpha-synuclein toxicity in yeast; Yeast expressing alpha-synuclein, growth rescue, BacTiter-Glo, 24 h; Potency, µM (top dose mostly 46.1 µM), for the others: at the highest dose growth rescue (activation), hits mostly activators; 370,000 tested, 0.14% active; AID 652106; note: % of control where 0% means no effect; nearly all actives have a fitted effect of over 65% in size
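Screening used galactose-induced yeast with toxic alpha-synuclein levels, exposed to compound for 24 hr at 30 deg C. Cell growth, read with BacTiter-Glo luminescence, gave the measured signal.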
Abeta yeast res: A-beta toxicity reversal in yeast | yeast expressing A-beta42, growth rescue, OD600, 48 h; response scale: 0% DMSO, 100% iron-clioquinol control | Potency, µM (top dose mostly 46.1 µM), actives largely listed as activators | 410,000 tested, 0.063% active | AID 1347071; note: nearly all actives have a fitted effect of over 55% in size
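Yeast A-beta toxicity model in growth medium with pinned compounds, 48 h at 30 C; growth read as absorbance at 600 nm. Normalized to FeCl3/clioquinol equimolar mix (positive) and DMSO (negative).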
* marks the source's active call; other numbers are inactive results; i = inactive; u = inconclusive; x = no result shown. Shown are actives, neighbours in structure and some others; about 2.1% of the full set was active somewhere. Calls come from the whole dose curve; as a rule, active = well fitted curve in the direction sought with a large enough effect; inconclusive = small, poorly fitted or top-dose-only effect, or another doubt; inactive = no such curve, though single readings can be large; an effect the other way counts as inactive or inconclusive. Potency is the fitted concentration of half-maximal effect.

SMILES | FUS suppressor | TDP43 rescue | aSyn yeast inh | Abeta yeast res
COc1ccc(-c2cc(C(=O)Nc3ccc(S(=O)(=O)Nc4ncccn4)cc3)c3ccccc3n2)cc1 | i | -1% | -10% | i
Cc1ccc(-c2cc(-c3nnc(SCC(=O)N4CCOCC4)n3N)[nH]n2)cc1 | i | x | x | x
CCOC(=O)c1sc(-c2ccccc2)cc1N | i | 7.1µM* | 16% | i
CSc1ncnc2c1cnn2-c1ccc(C)cc1C | i | 18µM* | -8% | i
Cc1cc(SCC(=O)NC(=O)NCc2ccco2)nc2ccccc12 | u | u | -1% | i
O=[N+]([O-])c1ccc(Nc2nccc(Cl)n2)cc1 | i | 5.6µM* | 3% | i
O=C(NCCc1nc2ccccc2n1C/C=C/c1ccccc1)C1CCCCC1 | i | x | x | x
O=C(Nc1ccc(Cl)cc1)O[C@@H]1CC[C@@]23CCCN2C(=O)CCC[C@H]3C1 | i | x | x | x
O=C(Nc1ccc(Br)cc1)C1CCCN1S(=O)(=O)c1ccc(F)cc1 (stereo unspecified) | i | 22µM* | x | i
O=C(Nc1ccc(-c2csc(Nc3cccc(C(F)(F)F)c3)n2)cc1)c1ccccc1 | i | 20% | -10% | i
CCOC(=O)CN1C(=O)S/C(=C/c2ccc(C)o2)C1=O | i | 13µM* | 4% | i
Cc1cc2ncn(/N=C/c3ccc([N+](=O)[O-])s3)c2cc1C | x | 13µM* | 10% | i
O=S(=O)(NCC(c1ccco1)S(=O)(=O)c1cccs1)c1ccccc1 (stereo unspecified) | i | u | x | i
CCN(CC)c1ccc(/C=N/NC(=O)c2nnn(-c3nonc3N)c2C(C)C)c(O)c1 | u | u | 14µM* | 14µM*
COc1ccc(O)c(-c2cc(-c3ccccc3Cl)[nH]n2)c1 | i | 18µM* | -15% | i
COc1ccccc1CNc1nc(-c2ccco2)nn1C(=O)c1ccccc1[N+](=O)[O-] | i | -1% | x | i
Cn1nccc1-c1ccc(C(=O)NCc2ccc(Cl)cc2)c2occc12 | u | 22µM* | 6% | i
COc1ccccc1NC(=O)c1ccc([N+](=O)[O-])o1 | i | u | -71% | i
COc1ccccc1NS(=O)(=O)c1ccc2ccccc2c1 | i | 20µM* | 26% | i
Cc1ccc(NC2=C(Cl)C(=O)OC2OC(=O)c2ccc(C)cc2)cc1 (stereo unspecified) | i | 13µM* | 0% | i
C#CCNC(=O)CSCc1nc(-c2ccc(OCC)cc2)oc1C | i | x | x | x
CC1=C(c2ccc(F)cc2)S(=O)(=O)N=C1N1CCC(C(=O)NCCc2cccc(C)c2)CC1 | i | 23% | x | i
CC(C)(C)c1nnc(N/N=C/c2ccccc2)n(N)c1=O | x | 0% | -1% | i
CCOC(=O)c1c(C)[nH]c(O)c1C=Nc1ccc(C(F)(F)F)cc1 | i | 3.2µM* | -6% | i
O=C(c1cc(Cl)cc(Cl)c1)N1CC[C@H]2[C@H](CCCN2Cc2cc(F)cc(F)c2)C1 | i | x | x | x
SMILES | FUS suppressor | TDP43 rescue | aSyn yeast inh | Abeta yeast res
CCCN1CNc2c(c(=O)[nH]c(=S)n2CCc2ccc(OCC)c(OCC)c2)C1 | x | x | -4% | x
CC1(C)c2ssc(=S)c2-c2ccccc2N1C(=O)CSC1=NCCS1 | i | 35µM* | 14% | i
COc1ccc2c(c1)-c1c(ssc1=S)C(C)(C)N2 | i | 18µM* | 2% | i
CCOc1ccc(NC(=S)NC(=O)c2c(Cl)cnn2CC)c([N+](=O)[O-])c1 | x | 5% | 2% | i
O=C(COC(=O)COc1ccc(Cl)cc1Br)NC1CCCCCC1 | i | 14% | 7% | i
COC(=O)C1=NN(C(=O)c2cccc(Br)c2)C(O)(c2ccc(Cl)cc2)C1 (stereo unspecified) | i | u | 18µM* | i
COc1ccc(N2C(=O)CSC23C(=O)N2c4c(cccc43)C(C)=CC2(C)C)cc1 (stereo unspecified) | i | -16% | 16µM* | i
Nc1ccc(-c2nc3ccc(-c4nc5ccc(N)cc5[nH]4)cc3[nH]2)cc1 | x | x | -28% | x
COc1cc(/C=C/C(=O)c2ccccc2O)cc(OC)c1OC | i | 16µM* | 13% | i
Clc1ccc2c(ccc[n+]2CCC2CCCCC2)c1 | x | x | 0% | x
CNC(C#Cc1ccccc1)c1ccccc1C(F)(F)F (stereo unspecified) | i | x | x | x
O=C(c1ccc(COc2c(F)c(F)cc(F)c2F)o1)N1CCN(c2ccccc2)CC1 | i | 22µM* | 3% | i
Cc1cc(C)c(/C=C(\C#N)C(N)=S)c(C)c1 | i | 11µM* | 27% | i
O=C1CCC[C@H]2C[C@H](NCc3ccc(Br)cc3)CC[C@]23CCCN13 | i | x | x | x
O=C(Nc1nnc(-c2ccc3c(c2)CCCC3)o1)C1COc2ccccc2O1 (stereo unspecified) | i | 18µM* | 6.3µM* | u
N#CC(c1ccccc1)C(CC(=NO)c1ccccc1)c1ccccc1 (stereo unspecified) | i | 18µM* | u | i
COc1ccc(CCNC(=S)Nc2cccc(C)c2C)cc1 | x | u | u | i
O=C(c1ccccc1)N1CCN=C1SCc1ccc([N+](=O)[O-])cc1 | i | 10µM* | 2% | i
C/C(=N/NC(=O)c1cc2ccccc2cc1O)C1C(=O)c2ccccc2C1=O | 7.1µM* | 16% | -2% | i
O=C(NCCc1ccccc1)OCc1cn(Cc2ccc(Cl)cc2)nn1 | i | x | x | x
CCCN1C(=O)/C(=C/c2ccc3c(c2)OCO3)NC1=S | i | 14µM* | -7% | u
Cc1c(Cl)cccc1NC(=O)N1CCOc2ccccc21 | i | 13µM* | x | i
COc1ccc(-c2csc(-n3cccn3)n2)cc1 | i | 10µM* | 2% | i
c1ccc(-c2ncnc3ccccc23)cc1 | x | 13µM* | -3% | i
COc1ccc(C)cc1NC(=O)c1cc2c(=O)n3ccccc3nc2n1C | i | -9% | 0% | i
CN(C)S(=O)(=O)Oc1cccc(C(=O)Nc2ccc(Cl)cc2)c1 | i | 22µM* | -19% | i
COc1ccc(NC(=O)C2Cc3c(-c4cccc(F)c4)ccnc3O2)cc1 (stereo unspecified) | i | 22µM* | u | i
O=C(/C=C/c1ccc(O)c(O)c1)OC(Cc1ccc(O)c(O)c1)C(=O)O (stereo unspecified) | i | -4% | 2% | i
O=S(=O)(c1ccc(Oc2ccc(Br)cc2)cc1)N1CCOCC1 | i | 25µM* | -2% | i
COc1ccc(NC(=O)NCCCN2CCN(c3ccc(F)cc3)CC2)cc1OC | i | x | x | x

Bioassay records as filed in PubChem.
